# Hits are enriched below; roughly 2.8% of the tested compounds scored in any of these assays.
# DRD3 antagonist: antagonists of human D3 dopamine receptor. D3R cells, DiscoveRx beta-arrestin luminescence, antagonist mode; active compounds read low. max response, negative = inhibition, %. P35462. 360,000 tested, 2.5% active; in the data active = max response below about -50%; inconclusive = no clear call, values can overlap the other calls
# Target sequence (P35462 whole entry, looked up): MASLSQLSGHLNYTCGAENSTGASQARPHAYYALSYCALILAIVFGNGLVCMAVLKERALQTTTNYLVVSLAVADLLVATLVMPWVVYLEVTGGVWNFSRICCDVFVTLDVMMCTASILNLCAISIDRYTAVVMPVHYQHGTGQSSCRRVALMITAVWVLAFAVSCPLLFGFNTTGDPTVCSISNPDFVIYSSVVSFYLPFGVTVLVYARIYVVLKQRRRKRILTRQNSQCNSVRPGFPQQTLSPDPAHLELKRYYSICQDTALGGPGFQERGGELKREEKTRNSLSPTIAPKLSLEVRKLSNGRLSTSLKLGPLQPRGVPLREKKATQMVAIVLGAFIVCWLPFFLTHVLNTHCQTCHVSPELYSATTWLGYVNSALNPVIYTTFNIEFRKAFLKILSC
#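 Cells plated overnight at 1500 cells/well, then exposed to library compounds with dopamine controls for 90 minutes at 37 degrees C. DiscoveRx reagent added for 30–60 minutes at room temperature; luminescence read, quantitative HTS format.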
# a7 integrin act: activates integrin-mediated alleviation for muscular dystrophy. alpha7betagal myoblasts, beta-gal FDG fluorescence, 48 h. Potency, µM (doses to about 38.3 µM), hits mostly activators. 350,000 tested, 0.064% active. AID 624291; note: nearly all actives have a fitted effect of over 60% in size
#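 Alpha7betagal+/- myoblasts (passage 13) were plated 16-24 hr, then exposed to compounds (1:260 dilution of DMSO stock) for 48 hours at 37C. After MPER lysis, β-galactosidase reporter activity was read as FDG fluorescence (ex 480/em 540) after 30 minutes.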
# PTHR1 ag: activates the human parathyroid hormone receptor PTHR1; AID 743266; 410,000 tested, 0.075% active; HEK293 GP2 PTHR1 cells, GloSensor cAMP luminescence, 1 h; Q03431; Potency, µM (titrated, usually from 115 µM), most hits filed as activators; note: nearly all actives have a fitted effect of over 55% in size
#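 HEK-293-derived GP2 cells expressing PTHR1 and a GloSensor cAMP reporter, 3,000/well, plated overnight, given luciferin plus IBMX (each 0.5 mM as added) for 1 h at 37 °C, then compound for 1 h at 37 °C. Luminescence was read after 15 min at room temperature.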
# CBFb RUNX1 block: blocks binding between human CBF-beta and RUNX1 | AlphaScreen CBFb-His/RUNX1-biotin binding, biochemical | Potency, µM (doses to about 59.8 µM), usual class: inhibitors | 230,000 tested, under 10 active
#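 CBFb-His/RUNX1-biotin, 30 nM each, preincubated 20 min RT; compound 15 min RT; Ni + streptavidin beads 50 ng each, 90 min RT; AlphaScreen read.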
# MBNL1-CUG inh: blocks human MBNL1 binding to CUG repeat RNA | Q9NR56 | TR-FRET MBNL1-His/biotin-(CUG)12 binding, 665/545 ratio | Potency, µM (doses to about 57.5 µM), actives largely listed as inhibitors | 280,000 tested, 0.036% active; active = well fitted inhibition curve with a large enough effect in the signal ratio, with a control signal flat, not every such curve was filed as active; inconclusive = small, poorly fitted or top-dose-only effect, or effect the other way, or a change in a side signal; inactive = no such curve, though single readings can be large or run the other way; the % refers to the signal ratio
#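 Compounds (final 92 nM to 58 uM) are added to His-tagged MBNL1 and biotin-(CUG)12, then terbium anti-His antibody and streptavidin-XL665 (5 nM final). After 60 min at room temperature, the 665/545 nm ratio is read.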
# D3 ag: D3 dopamine receptor (human) agonism; P35462; D3R DiscoveRx beta-arrestin cells, luminescence, 90 min; max activation, %; 410,000 tested, 0.58% active; in the data active = max activation above about 30%
#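 Cells at 1500/well, incubated overnight, then treated with pinned compounds (dopamine as control) for 90 min at 37 degrees C. DiscoveRx reagent added for 30 - 60 minutes at room temperature; luminescence read.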
# A number is an active result; . = inactive; ? = inconclusive; / = not tested or not shown; [ ] = another dose, or the depositor's remark. Unless noted, calls come from the whole dose curve; as a rule, active = well fitted curve in the direction sought with a large enough effect; inconclusive = small, poorly fitted or top-dose-only effect, or another doubt; inactive = no such curve, though single readings can be large; an effect the other way counts as inactive or inconclusive.
SMILES,DRD3 antagonist,a7 integrin act,PTHR1 ag,CBFb RUNX1 block,MBNL1-CUG inh,D3 ag
CCN(CC)CCCN(Cc1cc2cc3c(cc2[nH]c1=O)OCO3)C(=S)NCCCOC,.,.,?,/,.,.
CCOc1ccc(NC(=O)CNS(=O)(=O)c2ccc(Br)s2)cc1,/,/,.,/,/,.
c1cc2c(cc1CN1CCOCC1)OCO2,.,.,.,.,.,.
COCCNC(=O)c1noc2c1CCc1cc(OC)ccc1-2,?,.,.,.,.,.
COc1ccccc1CN1CC(C(=O)NCc2cc(F)cc(C(F)(F)F)c2)CCC1=O (stereo not drawn),.,.,.,/,.,.
CO/N=C/c1ccc(N2CCN(C(=O)c3cccc(C(F)(F)F)c3)CC2)c([N+](=O)[O-])c1,.,.,.,.,?,52
CCC(C)c1ccc(S(=O)(=O)N2CCN(C(=O)c3ccc(Cl)c(S(=O)(=O)N4CCOCC4)c3)CC2)cc1 (stereo not drawn),.,.,.,/,/,.
COc1ccccc1C(=O)NCC(=O)OCCCOC(=O)CNC(=O)c1ccccc1OC,.,.,.,/,.,.
Cc1nn(-c2ccccc2)c(C)c1NC(=O)COc1ccc2ccccc2c1,.,.[7.66 µM],.,.,.,31
COc1ccc(CCC(=O)NC2CC(=O)N(c3ccc(C)cc3)C2)cc1 (stereo not drawn),/,/,.,/,/,71
CC(=O)c1cccc(CN2CCN(C3CCCCC3)C(CCO)C2)c1 (stereo not drawn),-54,.,.,.,.,.
COc1ccc(CCNC(=O)C(=O)NCC2CCCN2S(=O)(=O)c2ccc(OC)cc2)cc1 (stereo not drawn),.,.,.,/,/,34
COc1ccc(OC)c(NC(=O)Cc2c(C(=O)O)n(C)c3ccc(C)cc23)c1,/,/,.,/,/,.
COc1ccc(C(O)(CCN2CCCCC2)C2CCCCC2)cc1 (stereo not drawn),-52.5,.,.,/,.,.
COC(=O)[C@@H]1OC(=O)[C@H]2O[C@@]23[C@@]1(C)CC[C@@H]1[C@@]2(C)C=CC(=O)OC(C)(C)[C@@H]2CC(=O)[C@]13C,.,.,.,/,/,46
Cc1ccc(CN2CC(N3CCN(C)CC3)CS2(=O)=O)cc1 (stereo not drawn),-67.6,/,.,/,/,.
COc1cc(OC)c(OC)cc1CNCCNC(=O)c1ccco1,.,.,.,/,.,.
CC(=O)c1cccc(OCC(O)CNCC2COc3ccccc3O2)c1 (stereo not drawn),-51,.,.,/,.,37
C=C1CC(COc2ccc3c(C)c(Cl)c(=O)oc3c2)(c2ccccc2)OC1=O (stereo not drawn),-99,.,.,/,/,.
CCc1cc(C(=O)NCC(c2ccco2)N2CCCCC2)sc1C (stereo not drawn),-59,.,.,/,/,.
COc1ccc2c(c1)CCc1c(C(=O)NC3CCCCC3)noc1-2,.,.,.,.,.,35
COCC1=C2c3ccccc3[C@H](C[N+](=O)[O-])C(C(=O)OC)(C(=O)OC)CC2C2C(=O)N(c3ccccc3)C(=O)C2C1 (stereo partly drawn),/,/,/,.,/,/
CN(C)c1ccc(/C=C(/C#N)C(=O)NCc2ccccc2)o1,-88,.,.,.,?,.
CCOC(=O)c1ccc(-n2c(CCC(=O)O)ccc2-c2ccc(Br)cc2)cc1,/,/,.,/,/,.
Cc1ccc(S(=O)(=O)c2nc(NCCN(C)C)sc2Cl)cc1,-68,.,.,.,.,.
SMILES,DRD3 antagonist,a7 integrin act,PTHR1 ag,CBFb RUNX1 block,MBNL1-CUG inh,D3 ag
CCn1c2c(c3cc(OCC(C)C)ccc31)CCCC2=O,.,.,.,.,.,.
COc1ccccc1CNC(=O)CCC(=O)N1Cc2cccc(OC)c2Oc2ncccc21,.,.,.,/,.,.
CCO/C(=C/c1sc2ccc(OC)cc2[n+]1CCCS(=O)(=O)[O-])CC,-73,.,.,.,.,.
COc1ccc(S(N)(=O)=O)cc1C(=O)NCCCN1CCN(c2ccc(C)cc2)CC1,-71.0,.,.,.,.,.
CCOc1ccccc1/C=N/NC(=O)c1cccc(S(=O)(=O)N2CCOCC2)c1,-63,.,.,.,.,.
CCn1cc(C(=O)OCC(=O)OC2CC(C)CCC2C(C)C)c(=O)c2ccc(C)nc21 (stereo not drawn),-81,.,.,.,.,.
COc1cccc(N2CC(NC(=O)C3CC3)CC2=O)c1 (stereo not drawn),/,/,.,/,/,.
C=CCn1c(Sc2ncc([N+](=O)[O-])s2)n[nH]c1=O,-80,.,.,.,/,.
OC(COc1ccccc1)CN1CCCCC1 (stereo not drawn),?,.,.,/,/,.
CCC(=O)N(c1ccc(C(=O)O)cc1)c1nc(-c2ccc(OC)cc2)c(C)s1,.,.,.,.,.,.
COc1ccc(C(CCN(Cc2ccc(OC)c(OC)c2)C(C)=O)C(C)C)cc1 (stereo not drawn),.,.,.,/,.,.
Cc1ccc(C(=O)Oc2ccc(Cl)c3cccnc23)cc1[N+](=O)[O-],-126.1,.,.,.,.,.
CCCN(CCC)CCCNC(=O)c1cc2cc3ccc(OC)cc3nc2o1,?,.,.,.,?,.
CCc1nnc(NS(=O)(=O)c2ccc(NC(=S)NC(=O)c3ccccc3)cc2)s1,.,.,.,.,/,.
NC(=O)[C@H](Cc1cc2ccccc2s1)NC(=O)[C@@H]1CC2(CC(c3cccc(NC(=O)[C@@H]4CCC(=O)N4)c3)=NO2)CN1C(=O)/C=C/c1c(F)cccc1Cl (stereo partly drawn),.,.,.,.,.,34
O=C(CCN1C(=O)/C(=C\c2cccs2)SC1=S)Nc1nccs1,-52,.,.,.,.,.
CCN(CC)C(=O)C1=C(C)N(Cc2ccc(F)cc2)C(=O)C(CC(=O)NCCCN(C)C)C1 (stereo not drawn),.,.,.,/,/,.
COc1ccc(C(=O)Oc2ccc3oc(=O)sc3c2)cc1,-52,.,.,.,.,.
Cc1nc(N2CCN(Cc3ccc4c(c3)OCO4)CC2)c2cc(-c3ccccc3)sc2n1,.,.,.,.,.,.
COc1ccc(Nc2nc(C)nc3c2nnn3Cc2ccccc2)cc1OC,.,.,.,.,.,.
C=CCNCCOc1cccc(Br)c1,-76.1,.,.,.,.,.
Cc1ccc(C)c(OCC(O)CN2CCC(Cc3ccccc3)CC2)c1 (stereo not drawn),.,.,.,/,.,.
CC(C)(C)c1cnnn1-c1ccc(/C=N/Nc2ccc([N+](=O)[O-])cc2)cc1,-57,.,.,.,.,.
CC1Cc2cc(S(=O)(=O)CCC(=O)NCc3ccccc3Cl)ccc2N1C(=O)C1CC1 (stereo not drawn),/,/,.,/,/,.
COc1ccc(C2=Nc3ccccc3N(CC(=O)Nc3cccc(C(C)=O)c3)C(=O)C2)cc1,/,/,.,/,/,.
SMILES,DRD3 antagonist,a7 integrin act,PTHR1 ag,CBFb RUNX1 block,MBNL1-CUG inh,D3 ag
COC(=O)c1cccc(-n2sc3ccccc3c2=O)c1,-59.7,.,.,/,/,.
CC1(C(=O)NCc2cccs2)Cc2c(-c3ccccc3)ccnc2O1 (stereo not drawn),.,/,.,/,/,.
O=C1N(c2ccccc2C(F)(F)F)O[C@@]1(c1ccccc1)C1CCCCC1,-57,.,.,/,/,.
Cc1cc(=O)oc2cc(OCCc3ccccc3)ccc12,.,.,.,/,.,.
CCn1cc(SCC(=O)Nc2cc(C)on2)c2ccccc21,-89,.,.,.,.,.
O=C(Nc1cccc(C(F)(F)F)c1)c1cc(-c2cccs2)on1,-65,.,.,.,.,.
